Data taken from PubChem BioAssay (EPA / NIEHS).
Calls of active or inactive are those of the source. Rule for the calls: active = hit-call score of the fitted dose curve at least 0.9, where 1 is the maximum; inactive = score below 0.9.

Each compound was assayed against Transcriptional activator Myb (Homo sapiens) (UniProt P10242) (assay: ATG_Myb_CIS: Attagene CIS-FACTORIAL HepG2 Assay for human Myeloblastosis (Myb) Proto-Oncogene Transcription Factor (AID 2282986)). Settings: HepG2 Attagene CIS-FACTORIAL Myb reporter transcription; actives raise or lower the signal.
Chain of Transcriptional activator Myb (Homo sapiens) (P10242 whole entry, looked up): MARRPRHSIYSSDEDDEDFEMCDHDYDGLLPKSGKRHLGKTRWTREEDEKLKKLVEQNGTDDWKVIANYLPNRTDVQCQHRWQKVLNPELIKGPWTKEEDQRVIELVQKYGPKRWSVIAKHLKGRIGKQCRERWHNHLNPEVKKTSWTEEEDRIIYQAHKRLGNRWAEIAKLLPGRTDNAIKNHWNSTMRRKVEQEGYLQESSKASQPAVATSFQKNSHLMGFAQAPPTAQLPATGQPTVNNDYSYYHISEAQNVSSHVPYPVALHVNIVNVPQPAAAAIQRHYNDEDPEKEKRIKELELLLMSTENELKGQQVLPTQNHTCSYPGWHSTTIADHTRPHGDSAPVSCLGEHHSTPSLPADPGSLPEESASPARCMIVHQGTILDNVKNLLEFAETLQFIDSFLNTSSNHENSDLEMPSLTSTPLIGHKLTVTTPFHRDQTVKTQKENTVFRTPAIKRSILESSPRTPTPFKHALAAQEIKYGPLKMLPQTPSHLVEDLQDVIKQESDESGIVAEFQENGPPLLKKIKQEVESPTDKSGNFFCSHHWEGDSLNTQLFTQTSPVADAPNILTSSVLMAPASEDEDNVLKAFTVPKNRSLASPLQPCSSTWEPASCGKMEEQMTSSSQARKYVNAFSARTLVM
Protocol: ATG_CIS is a cell-based, multiplexed-readout assay that uses HepG2, a human liver cell line, with measurements taken at 24 hours after chemical dosing in a 24-well plate.ATG_Myb_CIS is one of 52 assay component(s) measured or calculated from the ATG_CIS assay. It is designed to make measurements of mRNA induction, a form of inducible reporter, as detected with fluorescence intensity signals by Reverse transcription polymerase chain reaction (RT-PCR) and Capillary electrophoresis technology.Data from the assay component ATG_Myb_CIS was analyzed into 1 assay endpoint. This assay endpoint, ATG_Myb_CIS, was analyzed with bidirectional fitting relative to DMSO as the negative control and baseline of activity. Using a type of inducible reporter, measures of mRNA for gain or loss-of-signal activity can be used to understand the reporter gene at the transcription factor-level as they relate to the gene MYB. Furthermore, this assay endpoint can be referred to as a primary readout, because this assay has produced multiple assay endpoints where this one serves a reporter gene function. To generalize the intended target to other relatable targets, this assay endpoint is annotated to the dna binding intended target family, where the subfamily is MYB proteins.
Human liver HepG2 cells are transiently transfected with multiple reporter transcription units (MRTUs) in 6-well plates using FuGene 6 reagent (Roche; 3 ml FuGene/1 mg DNA). The MRTU constructs are regulated by a cis-regulating element (promoter). […] A major difference between the CIS and TRANS system is that in CIS activities of endogenous TFs are measured, whereas the TRANS assay evaluates changes in activities of exogenous, chimeric NR-Gal4 proteins. […] At the end of 24 hour incubation, total RNA was isolated using TriZol reagent (Invitrogen). The isolated RNA is then reverse-transcribed using oligo(dT) primer and Mo-MLV reverse transcriptase (Invitrogen) with DNAse I (Ambion) treatment for 30 min. The one-tenth of the produced cDNA was amplified by PCR using Taq DNA polymerase (Invitrogen) and two reporter sequence-specific primers. The PCR products were fluorescently labeled by primer extension with 6-arboxyfluorescein (6-FAM) 5'-labeled reporter sequence-specific primer (2 min at 95 C, 20 s at 68 C and 10 min at 72 C) and these products were digested with 5U of HpaI (New England Biolabs) for 2h at 37 C. The fragments were purified using Qiaquick PCR columns (Qiagen), analyzed on an ABI 3130xL genetic analyzer (Applied Biosystems) with peak positions identified by using a set of X-rhodamine (ROX)-labeled MapMarker1000 molecular weight standards (BioVentures). The raw capillary electrophoresis data was processed using Attagraph software (Attagene).

outcome, inactive:
CC(C)C1=CC2=CC[C@@H]3[C@](C)(CCC[C@@]3(C)C(=O)O)[C@H]2CC1
CC(C)(Oc1ccc(C2CC2(Cl)Cl)cc1)C(=O)O (stereo not given)
COC(=O)/C=C/C(C)=C\C=C\C(C)=C\C=C\C=C(C)\C=C\C=C(C)\C=C\C(=O)O
CCOC(=O)NNc1nncc2ccccc12
C[Si](C)(C)O[Si](O)(O)O
O=C1CCCCCN1SSN1CCCCCC1=O
O=S(=O)(O)c1cc(S(=O)(=O)O)c2ccc3c(S(=O)(=O)O)cc(S(=O)(=O)O)c4ccc1c2c43
CC1(C)[C@H]2CC[C@]1(C)C(=O)C2
O=c1[nH]nc(-c2ccc([N+](=O)[O-])o2)o1
CCCCC/C=C\CCC=O
CCCCCCCCCCCCCCCC(=O)OCC
O=C(Nc1cccc(C(F)(F)F)c1)c1cc(Br)cc(Br)c1O
CC(=O)OCCC1CCCCC1
O=C1OC(=O)c2cc(Oc3ccc4c(c3)C(=O)OC4=O)ccc21
C=C(C)C(=O)OCCOc1ccccc1
COc1ccc([C@@H]2CC(=O)c3c(O)cc(O[C@@H]4O[C@H](CO[C@@H]5O[C@@H](C)[C@H](O)[C@@H](O)[C@H]5O)[C@@H](O)[C@H](O)[C@H]4O)cc3O2)cc1OC
C=CC(C)(C)C
COc1cc(NC(=O)CC(C)=O)c(OC)cc1Cl
COC(=O)c1cc(Cl)ccc1[N+](=O)[O-]
CC(=O)c1ccc[nH]1
Cc1ccc2c(c1)C(=O)c1ccccc1C2=O
Clc1nc2ccccc2s1
Cc1ccc(C2OC[C@@H]3OC(c4ccc(C)cc4)O[C@H]([C@H](O)CO)[C@@H]3O2)cc1 (stereo not given in full)
O=C(O)CCCC[C@@H]1SC[C@@H]2NC(=O)N[C@@H]21
N#[N+]c1ccc2c(S(=O)(=O)[O-])cccc2c1O
CCC(Cc1ccccc1)(C(=O)c1ccc(N2CCOCC2)cc1)N(C)C (stereo not given)
O=C(Cl)c1cc(C(=O)Cl)cc(C(=O)Cl)c1
CC(C)C(=O)C(C)C
CC(C)(C)c1ccc(-c2ccc(C(C)(C)C)cc2)cc1
C[C@]12C=CC(=O)C=C1CC[C@@H]1[C@@H]2[C@@H](O)C[C@@]2(C)[C@H]1CC[C@]2(O)C(=O)CO
CCOC(=O)CC(C(C)=O)C(C)=O
CC(=O)OC1C2(C)CCC(C2)C1(C)C (stereo not given)
CC(CC=O)c1ccccc1 (stereo not given)
NNC(=O)c1cccc(C(=O)NN)c1
C[C@]12CCC(=O)C=C1CC[C@@H]1[C@@H]2C(=O)C[C@@]2(C)[C@H]1CC[C@]2(O)C(=O)CO
Cc1ccc(N/N=c2\c(=O)cc/c(=N/Nc3ccc(S(=O)(=O)O)cc3)c2=O)c(C)c1
CC(C)(C)C(=O)CCc1ccc(Cl)cc1
COC(F)(F)C(F)(C(F)(F)F)C(F)(F)F
CCCCCCCCCCCCCCCC[N+](C)(C)CC
C=CCOCC(O)CCl (stereo not given)
